For eight compounds, growth results are on record in PubChem BioAssay (NCI).

Each structure is given as a SMILES string. This is part of a sample that, as a whole, favours compounds with a hit. Of some 83,000 tested, about 20% had one in any assay.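 Single-dose data. Exposure time 48 hours. Values below 10 considered active.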 Unmarked numbers belong to inactive results. Calls of active or inactive are those of the source.

Common to all, as to experiment: NCI-60 one-dose screen, 48 h (100 = growth as untreated, 0 = no growth, -100 = all killed)
Holding throughout (settings): 10 µM unless noted

The test system of experiment [1] is HCT-15 colon.
The test system of experiment [2] is HT29 colon.
For experiment [3], the system named is SNB-75 CNS.
Experiment [4] concerns SNB-19 CNS.
For experiment [5], the system named is U251 CNS.
Experiment [6] deals with PC-3 prostate.
The subject of experiment [7] is SK-MEL-5 melanoma.
Experiment [8] has as its system UACC-62 melanoma.
Experiment [9] deals with LOX IMVI melanoma.
Experiment [10] deals with SK-MEL-28 melanoma.
Experiment [11] concerns EKVX NSCLC.
The test system of experiment [12] is SN12C renal.
For experiment [13], the system named is UO-31 renal.
Experiment [14] concerns TK-10 renal.
Experiment [15] concerns ACHN renal.
Experiment [16] relates to CAKI-1 renal.
The test system of experiment [17] is A498 renal.
The subject of experiment [18] is CCRF-CEM leukemia.
Experiment [19] has as its system MOLT-4 leukemia.

Turning to `C=CC(=O)Nc1cccc(Nc2nc(Nc3ccc(N4CCN(C(C)=O)CC4)cc3OC)ncc2C(F)(F)F)c1`, the growth is 5% (active) in [1]; -7.05% (active) in experiment [2]; 16.1% in experiment [3]; 39.6% in [4]; 30.1% in [5]; 27.6% in [6]. The growth in experiment [7] is 6.86% (active); in experiment [8], 11.1%; in [9] it was 6.36% (active); in experiment [10], 50.6%; in experiment [11] it was 1.17% (active); in experiment [12] it was 20.7%. Moreover, the growth in experiment [13] is -18.3% (active); in [14], -24.6% (active); in [15], 5.26% (active); in experiment [16] it was -13.1% (active); in [17], -47.1% (active); in [18] it was 19.2%. For the same compound, the growth in experiment [19] is 12.6%.

Take `Cc1cc([C@@H](C)Nc2ccccc2C(=O)O)c2nc(N3CCOCC3)cc(=O)n2c1`: the growth in experiment [1] was 44.5%; in experiment [2], 35.9%; in experiment [3], -19.5% (active); in experiment [4] it was 52.8%; in [5] it was 55.4%; in experiment [6], 30.5%. For the same compound, the growth is 52.5% in [7]; 14% in experiment [8]; 30.1% in experiment [9]; 43.9% in experiment [10]; 61.7% in experiment [11]; 44.1% in experiment [12]. The growth in [13] was 15.7%; in [14], 42.6%; in experiment [15], 46.3%; in experiment [16], 18.9%; in [17], -36.7% (active); in experiment [18], 23.5%. In addition, in [19], the growth was 20.6%.

Turning to `O=C1C=CC2(NN=C(c3ccccc3)N2c2cccc(Cl)c2)c2cccc(O)c21` (configuration not stated), the growth in experiment [1] was 23.8%; in experiment [2], 79.3%; in experiment [3], 57.5%; in [4], 43.9%; in experiment [5] it was 24.1%; in experiment [6], 32.7%. The growth in experiment [7] is -54.6% (active); in experiment [8], 3.48% (active); in [9], 3.66% (active); in experiment [10], 35.8%; in [11] it was 76.2%; in [12], 41.6%. Moreover, the growth in experiment [13] was 33.3%; in experiment [14], 118%; in experiment [15], 45.6%; in experiment [16], 90.7%; in [17], 89.1%; in experiment [18], 70.9%. In experiment [19], the growth was 67.6%.

Turning to `O=C(O)c1ccc2c(c1)nc(Nc1cccc(Cl)c1)c1ccncc12`, the growth was 5.48% (active) in [1]; 19.2% in [2]; -25.6% (active) in [3]; 13.5% in [4]; -24.6% (active) in experiment [5]; 10.1% in experiment [6]. Besides, the growth in [7] was -64.9% (active); in experiment [8], -50.4% (active); in experiment [9] it was 7.77% (active); in [10], 3.16% (active); in experiment [11], 19.6%; in [12], 12.5%. Also, the growth is -14% (active) in [13]; 0.456% (active) in experiment [14]; -0.277% (active) in [15]; -16.7% (active) in [16]; -49.9% (active) in experiment [17]; 3.22% (active) in experiment [18]. For the same compound, the growth in experiment [19] was -6.15% (active).

For `CC(C)NC[C@@H](C(=O)N1CCN(c2ncnc3c2[C@H](C)C[C@H]3O)CC1)c1ccc(Cl)cc1`, the growth is 71.2% in experiment [1]; 27.4% in experiment [2]; 8.53% (active) in experiment [3]; 26.7% in [4]; 28.4% in [5]; 33% in experiment [6]. In addition, the growth is 72.4% in [7]; 44.6% in experiment [8]; 66.8% in [9]; 55.6% in experiment [10]; 72% in experiment [11]; 64.4% in experiment [12]. The growth in [13] was 53.7%; in experiment [14], 32.2%; in experiment [15] it was 68.7%; in experiment [16], 45.1%; in experiment [17] it was -21.7% (active); in [18] it was 22.5%. Besides, the growth in experiment [19] is 23.3%.

On to `Cc1nc2ccc(-n3ncc(C(=O)c4cc5ccccc5[nH]4)c3N)cc2[nH]1`, for which the growth is 30.9% in experiment [1]; 23.1% in experiment [2]; 39.9% in experiment [3]; 48.2% in experiment [4]; 24.4% in experiment [5]; 41.1% in experiment [6]. Further, the growth in [7] was 32.8%; in experiment [8], 43.5%; in [9] it was 14.8%; in experiment [10] it was 69.7%; in experiment [11], 63.9%; in experiment [12], 61.2%. Further, the growth in [13] was 48.9%; in experiment [14] it was 71.3%; in [15], 49.8%; in experiment [16], 62.2%; in experiment [17], 8.03% (active); in experiment [18], 43.8%. For the same compound, in [19], the growth was 25.1%.

With `COc1cc(Nc2ncc(F)c(Nc3ccc4c(n3)NC(=O)C(C)(C)O4)n2)cc(OC)c1OC`, the growth is 53.3% in experiment [1]; 12.3% in experiment [2]; -7.82% (active) in [3]; 64.6% in experiment [4]; 48.5% in experiment [5]; 51.9% in experiment [6]. Further, the growth was 71.8% in experiment [7]; 58% in experiment [8]; 9.51% (active) in [9]; 67.1% in [10]; 52.4% in experiment [11]; 36.6% in [12]. The growth in [13] was 2.95% (active); in experiment [14], 27.2%; in [15], 5.32% (active); in experiment [16], 9.51% (active); in experiment [17] it was -43.9% (active); in experiment [18], 61%. The growth in experiment [19] was 52.4%.

On to `COC[C@@H](C)n1c(C2CCOCC2)nc2c1C1C=C(OC)C(c3c(C)noc3C)=CC1N=C2` (some centres not stated), for which the growth in experiment [1] is 30.7%; in experiment [2], 17.4%; in experiment [3] it was 2.03% (active); in experiment [4] it was 46.3%; in experiment [5], 69%; in experiment [6], 38.2%. In addition, the growth was 38.7% in [7]; 18.5% in [8]; 19.6% in experiment [9]; 65.4% in [10]; 56.9% in experiment [11]; 64.9% in experiment [12]. The growth is 13.2% in experiment [13]; 6.38% (active) in experiment [14]; 41.2% in experiment [15]; 41% in experiment [16]; 18.6% in [17]; 50.8% in experiment [18]. Besides, in [19], the growth was 59%.
